Source: PubChem BioAssay
ALDH1A1 inh: blocks purified human ALDH1A1 activity | Purified ALDH1A1, NADH fluorescence, propionaldehyde substrate | Potency, µM (highest dose often 75.3 µM), without a hit: top-dose activity, negative = inhibition, most hits filed as inhibitors | 220,000 compounds, 7.3% hits;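 note: potency is the fitted concentration of half-maximal effect; plate controls were no enzyme wells and a reference inhibitor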
Target sequence (P00352 whole entry, looked up): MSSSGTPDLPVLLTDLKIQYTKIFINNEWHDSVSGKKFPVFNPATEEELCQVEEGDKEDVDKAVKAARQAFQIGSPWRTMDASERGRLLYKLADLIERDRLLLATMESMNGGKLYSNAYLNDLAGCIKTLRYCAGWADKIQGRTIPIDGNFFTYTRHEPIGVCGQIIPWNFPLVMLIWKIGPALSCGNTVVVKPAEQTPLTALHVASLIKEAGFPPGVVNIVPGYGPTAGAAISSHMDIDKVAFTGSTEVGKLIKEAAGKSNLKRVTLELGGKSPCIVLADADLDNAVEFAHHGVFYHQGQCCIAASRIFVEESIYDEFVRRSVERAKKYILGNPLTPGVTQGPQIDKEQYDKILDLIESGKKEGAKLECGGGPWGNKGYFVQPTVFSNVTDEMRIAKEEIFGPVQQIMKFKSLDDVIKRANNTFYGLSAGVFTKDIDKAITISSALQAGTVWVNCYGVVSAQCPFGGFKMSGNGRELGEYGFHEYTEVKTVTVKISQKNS
HPGD block: inhibitors of human 15-hydroxyprostaglandin dehydrogenase (HPGD); 150,000 compounds, 4.3% hits; Potency, µM, for inactives: at the top dose activity change, negative = inhibition, actives largely listed as inhibitors; P15428; AID 894; purified HPGD, NADH fluorescence kinetic, PGE2 substrate; note: potency is the fitted concentration of half-maximal effect
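NADH formation kinetics: reaction with 30 uM PGE2 and 1 mM NAD+ (final), 20 nM enzyme, Tris-HCl pH 8 with Tween 20, after 15 min compound preincubation at room temperature. Fluorescence change, last versus first of five reads.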
PNC inhibitor: perinucleolar compartment assembly inhibition; PC3M PTB-GFP, PNC prevalence imaging, 16 h; hits give low values; activity change (PNC), negative = inhibition, % at 10 µM; 140,000 compounds, 3.1% hits; AID 2417;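 active = readout at or below -70, meaning at least 70% loss of cells showing the perinucleolar compartment, a nuclear body marking cancer cells; inconclusive = readout between -30 and a set limit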;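 note: plate controls were DMSO wells for no effect and camptothecin positive control wells for full effect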
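Compounds are pinned in duplicate onto adhered PC3M cells stably expressing GFP-tagged PTB and incubated 16 h at 37 C. Cells are then fixed, nuclei stained with Hoechst, and PNC-positive cells counted.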
* marks the source's active call; other numbers are inactive results; ? = inconclusive; . = not tested or not shown; [ ] = another dose, or the depositor's remark. Shown are actives, neighbours in structure and some others; about 11% of the full set was active somewhere. Unless noted, calls come from the whole dose curve; as a rule, active = well fitted inhibition curve with a large enough effect (not every such curve was filed as active); inconclusive = small, poorly fitted or top-dose-only effect, or another doubt; inactive = no such curve, though single readings can be large or run the other way. Unless noted, % is set by controls: 0 for no effect and ±100 for the full control effect.

SMILES	ALDH1A1 inh	HPGD block	PNC inhibitor
O=C(c1ccco1)N1CCCN(Cc2nc(-c3ccc4c(c3)OCO4)no2)CC1	22.4µM*	.	.
OC(COc1ccc2c(c1)OCO2)CN1CCc2ccccc2C1 (stereo unspecified)	-5.2%	-12.4%	?
NCC1O[C@@H](OC2C(N)C[C@H](N)[C@@H](O[C@H]3OC(CO)C(O)C(N)C3O)C2O)C(N)C(O)C1O (stereo partly specified)	-0.5%	-11.5%	.
CN(C)c1ccc(C(=O)OCC(=O)Nc2ccc(N3CCOCC3)cc2)cc1	12.6µM*	.	.
Cc1ccc(-c2ccc(/C=C3\C(=O)ON=C3c3ccccc3)o2)c([N+](=O)[O-])c1	8.91µM*	1.26µM*	25.6
COc1ccccc1S(=O)(=O)Cc1ccc(C(=O)NCCN2CCCCCC2)o1	1.8%	-13.4%	-27.4
Cc1ccccc1-c1cncnc1N(C)Cc1ccco1	-13.6%	-8.8%	.
Cc1cc(C)nc(-n2nc(C)cc2NC(=O)CN2CCCC(C)C2)n1 (stereo unspecified)	?	-5.7%	26.6
COc1ccc(NC(=O)COC(=O)CC2CC3CCC2C3)c([N+](=O)[O-])c1 (stereo unspecified)	?	-28.7%	-16.6
O=C(c1cccc(Cl)c1)N1CCC(N2CCC(C(=O)N3CCOCC3)CC2)CC1	-9.3%	.	.
COc1ccc(N2C(=O)CC(N3CCC(c4nc5ccccc5[nH]4)CC3)C2=O)cc1 (stereo unspecified)	?	1.7%	-8.7
O=C(NC(=S)NNS(=O)(=O)c1ccc(Cl)cc1)c1cccnc1	7.94µM*	.	.
Cc1ccc(OCC(O)C(C)NC(C)C)c2c1CCC2 (stereo unspecified)	-13.2%	-8.6%	.
CCOC(=O)C1CCN(CC(O)COc2ccc(C(C)(C)CC)cc2)CC1 (stereo unspecified)	-4.5%	-6.0%	-80.6*
O=[N+]([O-])c1ccccc1/C=C/C=N/n1c(-c2ccccc2)n[nH]c1=S	?	7.08µM*	-26.7
O=C(COc1ccc(Cl)cc1)N1CCN(C(=O)c2cccc(F)c2)CC1	14.1µM*	3.2%	36.0
O=c1c[n+](CCCC[n+]2cc(=O)o[nH]2)[nH]o1	3.3%[13.5 µM]	-4.7%	.
CC(C)(C)NC(=O)C(c1cccs1)N(C(=O)c1csnn1)c1ccccc1F (stereo unspecified)	-1.0%	.	.
Cc1ccc(N=C2N=C(N)c3ccccc32)c(C)c1	7.1%	-16.6%	?
COCC(=O)OCC(=O)Nc1ccccc1-c1ccccc1	0.3%	.	.
NC(=O)c1ccc(N=Nc2c(O)c3ccccc3[nH]c2=O)cc1	-7.6%	.	.
CCCN1CCc2c(sc(NC(=S)NC(=O)c3ccccc3)c2C#N)C1	7.94µM*	.	.
N/C(=N\c1nc(CSc2nnnn2-c2ccccc2)cc(=O)[nH]1)Nc1ccccc1	5.01µM*	.	.
C=CCNc1cc(C)oc(=O)c1C(=O)CCC	-14.3%	-5.5%	13.7
CC(C)(C)C(=O)Cn1nc(Cl)nc1Cl	7.7%	.	.
SMILES	ALDH1A1 inh	HPGD block	PNC inhibitor
Cc1ccc(N2C(=O)CC(Sc3ncccc3C(=O)O)C2=O)cc1 (stereo unspecified)	-13.9%	.	.
O=C(O)CCC(=O)N1CCc2cc(S(=O)(=O)N3CC=C(c4ccccc4)CC3)ccc21	?	-27.8%	19.7
O=C1C=C(c2cccs2)C[C@H](c2ccccc2)[C@H]1n1nnc([N+](=O)[O-])n1	7.94µM*	-14.6%	?
Cc1cc(C(=O)COc2ccc([N+](=O)[O-])cc2)c(C)n1C1CC1	11.2µM*	.	.
Cc1ccc(NC(=O)CN(C)C(=O)CCC(=O)c2cccs2)cc1	-9.8%	2.4%	1.2
COc1ccccc1OCC(=O)Nc1ccc(S(=O)(=O)Nc2cc(C)nc(C)n2)cc1	-0.7%	-11.1%	54.6
COC(=O)CCCC1=CC2=CC(=O)C(C)(OC(=O)c3cccs3)C(=O)C2=CN1CCN1CCOCC1 (stereo unspecified)	0.9%[13.5 µM]	-6.8%	.
CS(=O)(=O)N1CCC2(CCN(Cc3nccs3)CC2)CC1	14.3%	-5.9%	.
O=[N+]([O-])c1ccc(S(=O)(=O)Cc2ccccc2)c2nonc12	1.78µM*	3.16µM*	.
O=C(NC(=S)Nc1ccc(NC(=O)c2cccs2)cc1)c1cc2ccccc2o1	-8.8%	-25.0%	34.9
CCC(C)NC(=O)CSC1=Nc2ccccc2C2=NC(c3ccccc3)C(=O)N12 (stereo unspecified)	?	?	0.0
C=CC(=O)OCCCCCCOC(=O)C=C	2µM*	-3.8%	.
CC1(C)C(=O)Nc2ccccc2N1C(=O)CSc1nc(-c2ccccc2)cs1	-4.5%	-18.1%	-0.5
O=C(COC(=O)c1cccs1)NCc1ccco1	0.5%	-11.7%	-5.7
Cc1ccc(S(=O)(=O)N2c3ccccc3CC2C)cc1 (stereo unspecified)	-4.5%	.	.
CCC(C)(C)n1nnnc1CN(Cc1ccc(Cl)cc1)Cc1ccco1	10µM*	-13.1%	?
CC1(C)CC(=O)C(C=NC2CCCCC2)=C(O)C1	-6.1%	-11.6%	-10.2
CC1=NOC(=O)/C1=C\c1ccc(-c2ccc(Br)cc2)o1	10µM*	.	.
COc1cc(C)c(C(C)C)cc1S(=O)(=O)N1CCOCC1	3.16µM*	-3.8%	-0.7
O=C(N1CCCCCC1)N1CCN(S(=O)(=O)c2ccccc2)CC1	6.31µM*	-5.9%	19.6
O=C(CCNC(=O)c1ccc([N+](=O)[O-])cc1)Nc1nccs1	0.9%	.	.
CNS(=O)(=O)c1ccccc1C(=N)c1ccccc1	6.2%[13.5 µM]	-5.9%	.
NC(=O)C1(N2CCCCC2)CCN(C(=O)CSc2nc3ccccc3s2)CC1	25.1µM*	-24.5%	?
O=C(/C=C/c1ccc(Cl)cc1)c1cccnc1	-11.8%	-12.9%	-0.6
CC(NC(=O)Nc1ccc(Cl)cc1)C1CCCO1 (stereo unspecified)	14.7%	.	.
SMILES	ALDH1A1 inh	HPGD block	PNC inhibitor
COc1cccc(NC(=O)CSc2nc3ccccc3n2C)c1	6.1%	.	.
N#C/C(=C\c1cccnc1)C(=O)NC1CCCCC1	5.6%	-19.7%	23.1
Cn1c(=O)c2c(nc(N3CCOCC3)n2Cc2c(F)cccc2Cl)n(C)c1=O	-2.9%	-6.2%	?
CC(=O)N1CCCc2ccccc21	4.0%	0.1%	-1.7
CC(Sc1nnnn1C)C(=O)Nc1ccc(Oc2ccccc2)cc1 (stereo unspecified)	-11.6%	?	38.3
Cc1ccccc1C(=O)NNC(=S)NC(=O)c1ccccc1	14.1µM*	-22.0%	?
O=C(Nc1ccc(-c2nc3ccccc3o2)cc1)c1ccc(N2C(=O)C3C4C=CC(C4)C3C2=O)cc1 (stereo unspecified)	?	?	-17.1
N#CC(=C(/N)Sc1ccccc1N)/C(C#N)=C(/N)Sc1ccccc1N	.	28.2µM*	.
CC(=O)c1cc(C#N)c(SCC(=O)OC(C)(C)C)nc1C	6.31µM*	-27.4%	-6.5
CCOC(=O)c1cc(NC(=O)CSCCO)ccc1Cl	22.4µM*	-3.9%	35.1
CCOC(=O)c1c(NC(C)=O)sc2c1CCCNC2=O	12.6µM*	.	-16.9
CCCS(=O)(=O)N1CCN(S(=O)(=O)c2ccc(F)cc2)CC1	3.9%	-8.8%	273.7
CCC(=O)N1CC2(CC(c3cccc([N+](=O)[O-])c3)=NO2)C[C@H]1C(=O)NCC(N)=O (stereo partly specified)	2.2%	-13.6%	107.8
CC(C)OC(=O)CSc1nnc(-c2cnccn2)n1C	-14.1%	-14.2%	-91.3*
CC(C)C(c1nnnn1C1CCCC1)N1CCN(C(=O)c2ccco2)CC1 (stereo unspecified)	?	-1.1%	?
CCn1ncc(Cl)c1C(=O)Nc1cc([N+](=O)[O-])ccc1OC	-4.2%	-7.0%	27.6
CC(C)C(OC(=O)c1cc2sccc2n1C)C(=O)NCC1CCCO1 (stereo unspecified)	-2.6%	-8.8%	20.1
